Inconclusive results are not listed. The source made the active and inactive calls. Unless noted, the call rests on the fitted dose curve; in most records, active means well fitted curve in either direction with a large enough effect (not every such curve was filed as active); inconclusive means small, poorly fitted or top-dose-only effect, or another doubt; inactive means flat fitted curve, though single readings scatter.
What was measured:
[1] = target: Lysosomal acid glucosylceramidase (Homo sapiens) (UniProt P04062); experiment: Glucocerebrosidase-p2 (AID 348; in the data active means potency below about 10 µM; further: potency means the concentration at half of the fitted maximal effect); settings: purified GBA, blue fluorogenic substrate, 40 min
Summary of the method: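 Normal human glucocerebrosidase (0.2 nM) with blue fluorogenic substrate (80 uM final) in citrate/phosphate pH 5.9 with 10mM sodium taurocholate, 0.01% tween-20; 40 min RT, NaOH/glycine stop; fluorescence Ex 365/Em 440; AC50 from a titration from 0.6 nM upwards.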

[2] = AP1 Signaling Pathway (AID 357); settings: ME-180 AP-1-bla reporter, EGF-induced, beta-lactamase ratio, 5 h; at 7.69 µM (top of the series) unless noted;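 further: ME-180 reporter cells stimulated with EGF at its EC50 level; on the % scale 0 is the no-effect control and ±100 the full control effect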
Summary of the method: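 AP-1-bla ME-180 cells, Opti-MEM + 0.5% dialyzed FBS, plated overnight 37 °C. Cpd titration + EC50 EGF, 5 h 37 °C. CCF4 2.5 h RT; ex 405, em 460/530 ratio → %activity, AC50.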

[3] = NFAT Signaling Pathway (AID 444); settings: Jurkat NFAT-bla M1, carbachol, beta-lactamase ratio, 5 h; at 7.69 µM (top of the series) unless noted;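 further: carbachol stimulus at about its EC50 of 1 µM final; on the % scale 0 is the no-effect control and ±100 the full control effect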
Summary of the method: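 Jurkat cells with NFAT-driven β-lactamase reporter and co-expressed M1 receptor, stimulated with carbachol (final 1 uM, ~EC50), compound titration, 5 h at 37 °C. CCF4 loaded 1 h at RT; 460/530 nm ratio gave %activity and AC50.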

[4] = Stat Signaling Pathway (AID 446); settings: ME-180 (cervical carcinoma) SIE beta-lactamase reporter, IL-6 stimulated, 5 h; at 7.69 µM (top of the series) unless noted;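 further: ME-180 cervical cancer cells given 40 pM IL-6 alongside compound; SIE-controlled beta-lactamase reporter measured as 460/530 nm FRET emission ratio; on the % scale 0 is the no-effect control and ±100 the full control effect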
Summary of the method: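 Compound effects on IL-6-induced STAT reporter activity were measured in ME-180 cells. After overnight culture, cells were co-treated with 40 pM IL-6 for 5 hrs before beta-lactamase substrate loading at room temperature.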

[5] = target: Glucocorticoid receptor (Homo sapiens) (UniProt P04150); experiment: GR-GFP Redistribution (AID 450;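 active means compounds whose dose series gives a full or clear partial fitted curve of increased nuclear translocation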; further: potency means the concentration at half of the fitted maximal effect); settings: U2OS GR-GFP nuclear translocation, laser cytometry, 2 h
[6] = target: Glucocorticoid receptor (Homo sapiens) (UniProt P04150); experiment: GR-EFC Redistribution (AID 451; calls by dose curve; further: potency means the concentration at half of the fitted maximal effect); settings: CHO-K1 GR-EFC translocation, beta-gal luminescence, 2 h
Summary of the method: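 CHO-K1 cells expressing nuclear EA and GR-ED fragments of b-gal; compounds titrated up to 46 uM final, 2 h at 37 C. GR nuclear translocation read as complemented b-gal luminescence after 1 h RT detection.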

[7] = target: Mitogen-activated protein kinase 10 (Mus musculus) (UniProt Q61831); experiment: JNK3 AlphaScreen Assay (AID 530); settings: JNK3 lysate, c-Jun phosphorylation; series mostly up to 57.1 µM;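 further: kinase came from lysate of stimulated human HepG2 cells; signal reports phosphorylation of biotinylated GST-cJun 1-79 at Ser73 with 10 µM ATP; on the % scale 0 is the no-effect control and ±100 the full control effect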
Summary of the method: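 HepG2 lysate (IL-1b/TNFa pre-activated) + biotin-GST-cJun 1-79 + anti-pSer73 cJun; cpd titration, 15 min RT; ATP 10 uM start; Tris pH 7.6, MgCl2, DTT, vanadate; beads in EDTA buffer; AlphaScreen.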

[8] = target: 3',5'-cyclic-AMP phosphodiesterase 4B (Homo sapiens) (UniProt Q07343); experiment: qHTS Assay for Inhibitors of PDE-IV (AID 607; active means well fitted activation curve with a large enough effect in the main read-out, with a control signal flat, not every such curve was filed as active; further: % of control where 0% means no effect); settings: HEK293 ACTOne CNG channel cells, membrane potential fluorescence; series mostly up to 22.9 µM
Summary of the method: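 ACTOne HEK293 cells carry a modified cAMP-gated CNG channel and express endogenous PDE4; plated 1000 cells/well, compounds up to 22.9 uM final. Membrane-potential dye fluorescence (ex 535/em 590) was read; parental cells received 10 uM forskolin + 100 uM RO 20-1724.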

[9] = target: Cytochrome P450 3A4 (Homo sapiens) (UniProt P08684); experiment: qHTS Assay for Activators of Cytochrome P450 3A4 (AID 885; active means well fitted curve in the direction sought with a large enough effect; an effect the other way counts as inactive or inconclusive; further: nearly all actives have a fitted effect of over 65% in size); settings: recombinant CYP3A4, Luciferin-PPXE luminescence, 60 min; series mostly up to 57.1 µM
Summary of the method: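 CYP3A4 activity: Luciferin-PPXE O-dealkylation, 25uM substrate, 200mM KPO4, RT throughout. Read-out is luciferase luminescence; higher values reflect activation.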

[10] = Confirmation and Secondary Assay for Modulators of Hemoglobin Beta Chain Splicing at IVS2 654 locus (AID 910; active means well fitted curve in the direction sought with a large enough effect; an effect the other way counts as inactive or inconclusive;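 further: HeLa cells stably carrying EGFP split by mutant beta-globin IVS2-654 intron; % of control where 0% means no effect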); settings: HeLa EGFP-654 splicing reporter, GFP fluorescence, 48 h; series mostly up to 38.3 µM
Summary of the method: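 HeLa cells stably expressing EGFP interrupted by β-globin IVS2-654 intron, seeded overnight in Opti-MEM/2% FCS, then treated 2 days at 37 °C. Restored splicing read as total peak GFP intensity per well by laser scanning cytometry (488 nm excitation, 500–520 nm emission); 500 nM antisense PNA as control.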

[11] = Confirmation and Secondary Assay for Modulators of Hemoglobin Beta Chain Splicing at IVS2 705 locus (AID 930; active means well fitted curve in the direction sought with a large enough effect; an effect the other way counts as inactive or inconclusive;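 further: HeLa cells stably expressing the EGFP-705 splicing reporter; GFP fluorescence per well restored by corrected splicing of the IVS2-705 intron in EGFP; % of control where 0% means no effect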); settings: HeLa EGFP-705 splicing reporter, GFP fluorescence, 48 h; series mostly up to 38.3 µM
Summary of the method: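 HeLa cells stably carrying EGFP interrupted by mutant beta-globin intron 2 (IVS2-705) treated 2 days at 37C with compound; 500 nM antisense PNA as control. Correct splicing read as total peak GFP intensity per well by laser-scanning cytometry.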

[12] = qHTS Assay for Lipid Storage Modulators (AID 1519; calls by dose curve); settings: Drosophila S3 cells, BODIPY lipid droplet/cell ratio, laser cytometry, cells loaded with oleic acid; for activity change, negative = inhibition: at 57.5 µM (top of the series)
Summary of the method: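 Cells seeded at 5,000 per well were treated with compounds over a concentration series and loaded with oleic acid (400 uM, as added). Lipid droplet fluorescence (488 nm excitation, 500-530 nm channel) was read by laser-scanning cytometry and normalized to 20 uM Triacsin C.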

[13] = target: Ubiquitin carboxyl-terminal hydrolase 1 (Homo sapiens) (UniProt O94782); experiment: Inhibitors of USP1/UAF1: Pilot qHTS (AID 504865; active means well fitted curve in the direction sought with a large enough effect; an effect the other way counts as inactive or inconclusive;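 further: rhodamine fluorescence freed from ubiquitin-rhodamine substrate followed over time; top concentration of the series differs between compounds; on the % scale 0 is the no-effect control and ±100 the full control effect; nearly all actives have a fitted effect of over 35% in size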); settings: purified USP1/UAF1, Ub-rhodamine cleavage fluorescence; series mostly up to 54.9 µM
Summary of the method: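 In 50mM HEPES pH 7.8 containing 0.5mM EDTA, 1mM TCEP, 0.1 mg/ml BSA and 0.01% Tween-20, 1nM USP1/UAF1 is exposed to compound for 15 min, then Ub-Rho (150nM final) is added and fluorescence is read over time.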

[14] = Primary qHTS for small molecule stabilizers of the endoplasmic reticulum resident proteome: Secreted ER Calcium Modulated Protein (SERCaMP) assay (AID 1508630; active means well fitted curve in the direction sought with a large enough effect; an effect the other way counts as inactive or inconclusive; further: on the % scale 0 is the no-effect control and ±100 the full control effect); settings: SH-SY5Y GLuc-SERCaMP (Gaussia luciferase released on ER calcium loss) secretion, thapsigargin, luminescence; series mostly up to 38.4 µM
Summary of the method: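 The SH-SY5Y reporter protocol was run at 3 concentrations up to 38.3 uM (primary) or 11 concentrations (follow-up): 16 h compound, 100 nM thapsigargin for 4 h, then extracellular luciferase luminescence.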

[15] = target: Cytochrome P450 2C9 (Homo sapiens) (UniProt P11712); experiment: qHTS Assay for Inhibitors and Substrates of Cytochrome P450 2C9 (AID 883; active means well fitted curve in the direction sought with a large enough effect; an effect the other way counts as inactive or inconclusive; further: on the % scale 0 is the no-effect control and ±100 the full control effect; nearly all actives have a fitted effect of over 60% in size); settings: recombinant CYP2C9, luciferin-H luminescence, 60 min; series mostly up to 57.1 µM
Summary of the method: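 Human CYP2C9 (10nM) with Luciferin-H at 100uM (its KM) in 25mM KPO4; compound preincubated 10 min at 37C, then NADPH regeneration for 60 min at 37C. Luciferin read by luminescence after detection reagent; normalized to 57uM sulphaphenazole as full inhibition.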

[16] = target: Cytochrome P450 3A4 (Homo sapiens) (UniProt P08684); experiment: qHTS Assay for Inhibitors and Substrates of Cytochrome P450 3A4 (AID 884; active means well fitted curve in the direction sought with a large enough effect; an effect the other way counts as inactive or inconclusive; further: potency means the concentration at half of the fitted maximal effect; nearly all actives have a fitted effect of over 50% in size); settings: recombinant CYP3A4, Luciferin-PPXE luminescence; series mostly up to 57.1 µM
Summary of the method: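 Luminescent readout of luciferin produced by CYP3A4 (20 nM) dealkylation of Luciferin-PPXE, 25 uM (its KM). NADPH-driven reaction ran 60 min at RT after 10 min compound preincubation; data scaled to 57 uM ketoconazole as 100% inhibition.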

[17] = target: Cytochrome P450 1A2 (Homo sapiens) (UniProt P05177); experiment: p450-cyp1a2 (AID 410; calls by dose curve; further: potency means the concentration at half of the fitted maximal effect;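 on activity change, negative = inhibition: -100% = full effect of reference inhibitor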); settings: recombinant CYP1A2, luciferin-ME demethylation, luminescence; series mostly up to 57 µM
Summary of the method: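 Read-out is luminescence from luciferin produced by CYP1A2 demethylation of Luciferin-ME (100uM, at Km). Detection reagent stopped the 60 min NADPH-dependent reaction; signals were normalized to 57 uM furafylline.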

[18] = measured here: cell count channel max response
[19] = measured here: lipid channel max response

Cytochrome P450 3A4 (Homo sapiens), sequence (P08684 whole entry, looked up): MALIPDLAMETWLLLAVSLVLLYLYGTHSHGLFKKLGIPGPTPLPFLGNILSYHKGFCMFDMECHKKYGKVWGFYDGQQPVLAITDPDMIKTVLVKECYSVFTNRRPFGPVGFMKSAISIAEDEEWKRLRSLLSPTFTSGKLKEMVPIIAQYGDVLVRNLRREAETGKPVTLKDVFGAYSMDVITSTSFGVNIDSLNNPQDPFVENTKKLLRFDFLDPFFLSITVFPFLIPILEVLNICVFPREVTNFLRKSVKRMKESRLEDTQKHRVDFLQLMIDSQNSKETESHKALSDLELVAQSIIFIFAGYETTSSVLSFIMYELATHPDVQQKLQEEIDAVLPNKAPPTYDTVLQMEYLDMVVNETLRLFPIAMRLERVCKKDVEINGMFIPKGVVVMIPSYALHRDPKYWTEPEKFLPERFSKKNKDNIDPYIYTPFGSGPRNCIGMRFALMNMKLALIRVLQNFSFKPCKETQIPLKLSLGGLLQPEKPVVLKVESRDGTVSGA
Glucocorticoid receptor (Homo sapiens), sequence (P04150 whole entry, looked up, the tested form may be a part): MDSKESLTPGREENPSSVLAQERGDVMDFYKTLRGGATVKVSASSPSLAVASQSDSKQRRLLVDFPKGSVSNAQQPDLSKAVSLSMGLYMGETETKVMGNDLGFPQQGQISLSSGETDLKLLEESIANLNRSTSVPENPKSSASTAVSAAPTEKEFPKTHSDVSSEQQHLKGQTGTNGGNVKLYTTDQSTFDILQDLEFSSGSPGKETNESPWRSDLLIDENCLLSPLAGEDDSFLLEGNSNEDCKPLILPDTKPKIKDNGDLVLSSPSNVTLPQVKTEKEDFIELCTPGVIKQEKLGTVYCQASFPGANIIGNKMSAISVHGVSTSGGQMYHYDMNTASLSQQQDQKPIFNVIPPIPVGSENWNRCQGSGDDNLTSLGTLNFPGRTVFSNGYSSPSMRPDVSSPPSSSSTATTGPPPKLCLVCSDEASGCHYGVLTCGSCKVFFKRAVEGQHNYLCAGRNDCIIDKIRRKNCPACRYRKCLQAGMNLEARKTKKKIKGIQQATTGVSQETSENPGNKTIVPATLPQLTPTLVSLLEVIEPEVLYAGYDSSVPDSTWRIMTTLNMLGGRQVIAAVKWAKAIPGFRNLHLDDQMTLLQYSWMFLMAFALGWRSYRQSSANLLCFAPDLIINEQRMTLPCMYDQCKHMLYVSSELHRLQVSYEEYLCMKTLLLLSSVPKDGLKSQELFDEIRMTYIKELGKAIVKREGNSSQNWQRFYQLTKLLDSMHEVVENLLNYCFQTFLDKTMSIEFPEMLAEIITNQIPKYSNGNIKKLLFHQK
3',5'-cyclic-AMP phosphodiesterase 4B (Homo sapiens), sequence (Q07343 whole entry, looked up): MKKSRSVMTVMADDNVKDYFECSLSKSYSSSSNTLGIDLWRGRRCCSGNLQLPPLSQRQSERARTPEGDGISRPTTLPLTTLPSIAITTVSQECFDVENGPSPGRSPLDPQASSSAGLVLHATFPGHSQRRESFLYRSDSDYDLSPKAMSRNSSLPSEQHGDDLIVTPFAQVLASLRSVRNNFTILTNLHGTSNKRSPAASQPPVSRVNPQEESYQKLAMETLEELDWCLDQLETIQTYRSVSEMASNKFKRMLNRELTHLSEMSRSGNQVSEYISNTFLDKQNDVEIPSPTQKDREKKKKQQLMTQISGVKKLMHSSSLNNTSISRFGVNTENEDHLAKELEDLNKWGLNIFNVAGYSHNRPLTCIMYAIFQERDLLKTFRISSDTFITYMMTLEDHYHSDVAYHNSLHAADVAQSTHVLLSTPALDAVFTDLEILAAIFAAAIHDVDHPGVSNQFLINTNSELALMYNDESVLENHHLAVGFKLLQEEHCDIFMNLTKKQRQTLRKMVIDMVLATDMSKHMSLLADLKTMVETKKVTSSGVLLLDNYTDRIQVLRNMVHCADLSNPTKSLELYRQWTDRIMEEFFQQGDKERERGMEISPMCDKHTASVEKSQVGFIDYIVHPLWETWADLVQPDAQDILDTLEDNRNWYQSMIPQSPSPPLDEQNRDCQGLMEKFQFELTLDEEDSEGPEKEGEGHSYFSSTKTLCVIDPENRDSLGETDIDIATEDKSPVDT
Lysosomal acid glucosylceramidase (Homo sapiens), sequence (P04062 whole entry, looked up): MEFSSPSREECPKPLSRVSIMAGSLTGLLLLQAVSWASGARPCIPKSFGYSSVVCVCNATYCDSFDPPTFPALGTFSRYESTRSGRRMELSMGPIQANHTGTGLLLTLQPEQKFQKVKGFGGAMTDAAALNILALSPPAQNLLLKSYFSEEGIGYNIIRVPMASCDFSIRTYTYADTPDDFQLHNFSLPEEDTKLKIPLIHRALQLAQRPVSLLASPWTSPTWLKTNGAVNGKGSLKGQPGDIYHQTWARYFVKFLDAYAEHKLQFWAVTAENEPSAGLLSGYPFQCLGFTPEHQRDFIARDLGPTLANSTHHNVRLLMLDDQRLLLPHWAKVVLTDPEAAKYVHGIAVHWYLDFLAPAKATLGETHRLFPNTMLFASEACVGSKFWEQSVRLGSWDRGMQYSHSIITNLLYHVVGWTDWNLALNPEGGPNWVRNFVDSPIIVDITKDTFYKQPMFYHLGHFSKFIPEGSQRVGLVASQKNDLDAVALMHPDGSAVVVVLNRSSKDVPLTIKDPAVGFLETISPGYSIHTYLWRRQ
Cytochrome P450 1A2 (Homo sapiens), sequence (P05177 whole entry, looked up): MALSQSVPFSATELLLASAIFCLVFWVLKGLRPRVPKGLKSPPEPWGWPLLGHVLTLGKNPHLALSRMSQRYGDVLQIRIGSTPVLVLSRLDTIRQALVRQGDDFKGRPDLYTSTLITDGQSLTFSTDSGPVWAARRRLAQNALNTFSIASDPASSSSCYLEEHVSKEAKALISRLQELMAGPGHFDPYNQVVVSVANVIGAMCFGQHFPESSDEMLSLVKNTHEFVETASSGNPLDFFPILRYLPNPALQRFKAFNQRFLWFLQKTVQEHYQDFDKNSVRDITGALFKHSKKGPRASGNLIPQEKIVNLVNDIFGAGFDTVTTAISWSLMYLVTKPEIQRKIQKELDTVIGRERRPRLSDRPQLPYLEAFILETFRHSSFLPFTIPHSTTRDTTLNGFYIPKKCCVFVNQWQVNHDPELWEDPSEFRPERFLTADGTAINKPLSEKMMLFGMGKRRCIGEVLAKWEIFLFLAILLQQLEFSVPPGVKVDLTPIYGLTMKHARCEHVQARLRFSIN
Cytochrome P450 2C9 (Homo sapiens), sequence (P11712 whole entry, looked up): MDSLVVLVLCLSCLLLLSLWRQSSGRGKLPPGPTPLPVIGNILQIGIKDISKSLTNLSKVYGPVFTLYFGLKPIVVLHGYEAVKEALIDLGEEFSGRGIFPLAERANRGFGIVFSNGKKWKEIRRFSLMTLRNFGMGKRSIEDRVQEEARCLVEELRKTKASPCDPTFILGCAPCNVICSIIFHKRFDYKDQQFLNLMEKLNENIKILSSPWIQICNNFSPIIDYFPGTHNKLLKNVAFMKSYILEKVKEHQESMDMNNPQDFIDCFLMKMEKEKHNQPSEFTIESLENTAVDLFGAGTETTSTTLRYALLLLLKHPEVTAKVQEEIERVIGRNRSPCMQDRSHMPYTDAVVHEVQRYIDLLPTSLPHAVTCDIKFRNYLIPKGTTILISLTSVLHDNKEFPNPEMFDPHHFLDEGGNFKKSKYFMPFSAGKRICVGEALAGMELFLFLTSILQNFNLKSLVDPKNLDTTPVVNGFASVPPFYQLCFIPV
Ubiquitin carboxyl-terminal hydrolase 1 (Homo sapiens), sequence (O94782 whole entry, looked up): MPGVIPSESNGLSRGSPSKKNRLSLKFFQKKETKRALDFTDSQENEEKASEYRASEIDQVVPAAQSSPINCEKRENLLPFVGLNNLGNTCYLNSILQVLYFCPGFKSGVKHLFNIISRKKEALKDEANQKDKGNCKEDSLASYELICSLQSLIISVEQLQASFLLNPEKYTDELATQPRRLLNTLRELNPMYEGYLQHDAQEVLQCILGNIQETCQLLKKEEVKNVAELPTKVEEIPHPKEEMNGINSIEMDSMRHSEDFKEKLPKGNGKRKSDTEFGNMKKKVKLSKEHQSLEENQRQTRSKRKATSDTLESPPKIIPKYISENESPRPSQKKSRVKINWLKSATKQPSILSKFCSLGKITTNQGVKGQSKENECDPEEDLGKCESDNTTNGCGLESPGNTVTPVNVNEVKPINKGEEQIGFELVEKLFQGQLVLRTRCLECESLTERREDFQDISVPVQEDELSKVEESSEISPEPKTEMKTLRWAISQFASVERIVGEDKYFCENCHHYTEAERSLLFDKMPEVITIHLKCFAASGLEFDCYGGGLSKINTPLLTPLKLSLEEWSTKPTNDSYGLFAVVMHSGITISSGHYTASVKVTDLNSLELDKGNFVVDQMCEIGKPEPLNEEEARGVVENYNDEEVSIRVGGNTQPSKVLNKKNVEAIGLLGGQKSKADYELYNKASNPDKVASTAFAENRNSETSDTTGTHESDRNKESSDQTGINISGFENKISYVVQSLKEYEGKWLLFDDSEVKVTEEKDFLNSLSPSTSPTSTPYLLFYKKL

c1nc(NC2CCNCC2)c2cc(-c3ccc4c(c3)OCO4)ccc2n1
6.41%: max response [12, 19]
1.52%: max response [12, 18]
inactive: Potency [1] > 11.4 µM | activity change, negative = inhibition [2] 7.44% | activity change, negative = inhibition [3] 15.7% | activity, negative = inhibition [4] 2.23% | Potency [5] > 46 µM | Potency [6] > 46 µM | outcome [7] | Potency [8] | Potency [9] | outcome [10] | outcome [11] | activity change, negative = inhibition [12] 6.44% | Potency [13] | Potency [14]

COc1ccccc1CN1CC[C@@]2(CCCN(C(=O)c3cccc(F)c3)C2)C1
25%: max response [12, 19]
15.7%: max response [12, 18]
inactive: Potency [1] > 11.4 µM | activity change, negative = inhibition [2] -14.6% | activity change, negative = inhibition [3] -10.9% | activity, negative = inhibition [4] 10.2% | Potency [6] > 46 µM | outcome [7] | Potency [8] | activity change, negative = inhibition [12] 5.1% | Potency [14]

COc1ccccc1CN1CC[C@@]2(CCCN(C(=O)c3c(C)noc3C)C2)C1
12.8%: max response [12, 19]
inactive: Potency [1] > 11.4 µM | activity change, negative = inhibition [2] -0.263% | activity change, negative = inhibition [3] -13.2% | activity, negative = inhibition [4] -3.34% | Potency [6] > 46 µM | outcome [7] | Potency [8] | Potency [15] | Potency [9] | activity change, negative = inhibition [12] 6.24% | Potency [14]
active: Potency [16] 1.58 µM
6.8%: max response [12, 18]

COc1ccc(-n2c(=O)c(C)nc3cnc(Oc4ccccc4)nc32)cc1
20.5%: max response [12, 19]
16.7%: max response [12, 18]
active: Potency [17] 7.94 µM
inactive: activity change, negative = inhibition [2] -0.42% | activity change, negative = inhibition [3] 4.01% | activity, negative = inhibition [4] -17.4% | Potency [5] > 9.22 µM | Potency [6] > 46 µM | outcome [7] | Potency [8] | Potency [9] | activity change, negative = inhibition [12] 1.98% | Potency [14]

Cc1cccc(CNc2ncnc3ccc(-c4cccc(C#N)c4)cc23)c1
inactive: activity change, negative = inhibition [2] -19.4% | activity change, negative = inhibition [3] -25.8% | activity, negative = inhibition [4] -6.66% | Potency [6] > 46 µM | outcome [7] | outcome [10] | activity change, negative = inhibition [12] 0.488% | Potency [14]
active: Potency [17] 0.631 µM
-20.2%: max response [12, 18]
-19.2%: max response [12, 19]

O=C(Nc1cccc(F)c1)N1CCC2(CC1)CCN(C(=O)c1cnccn1)CC2
15.9%: max response [12, 19]
11.7%: max response [12, 18]
inactive: activity change, negative = inhibition [2] -10.4% | Potency [17] | activity change, negative = inhibition [3] 20.5% | activity, negative = inhibition [4] -10.8% | Potency [6] > 46 µM | outcome [7] | Potency [8] | activity change, negative = inhibition [12] 3.08% | Potency [14]

O=C(c1csnn1)N1CCC2(CC1)CN(Cc1cc(C(F)(F)F)cc(C(F)(F)F)c1)C2
5.85%: max response [12, 19]
8.43%: max response [12, 18]
inactive: activity change, negative = inhibition [2] 15.8% | Potency [17] | activity change, negative = inhibition [3] -21.8% | activity, negative = inhibition [4] 3.59% | Potency [6] > 46 µM | outcome [7] | Potency [8] | activity change, negative = inhibition [12] -4.63% | Potency [14]

Source: PubChem BioAssay (NCATS)
